Laboratory results reported in the supplement of paper PMC13380429.

Test system: Vero E6 infected with SARS-CoV-2
Test: inhibition of SARS-CoV-2 cytopathic effect; higher = more antiviral protection, active = above 15
Settings: 48 h

Measured: inhibition of SARS-CoV-2 cytopathic effect

NC(=O)c1[nH]cnc1O
inactive: 1 nM 0.65% | 8.33 nM 1.77% | 100 nM 0.2% | 833.33 nM -1.72% | 10000 nM 3.24%

C[N+](C)(C)NCCC(=O)O [meldonium]
inactive: 1 nM -1.15% | 8.33 nM -0.85% | 100 nM -2.99% | 833.33 nM -0.28% | 10000 nM -2.51%

NNc1nncc2ccccc12 [hydralazine]
inactive: 1 nM 0.09% | 8.33 nM 0.28% | 100 nM -1.28% | 833.33 nM -0.12% | 10000 nM 0.87%

CCCCCCCC(=O)N[C@H](CN1CCCC1)[C@H](O)c1ccc2c(c1)OCCO2 [eliglustat]
inactive: 1 nM 3.28% | 8.33 nM 2.4% | 100 nM -0.12% | 833.33 nM 4.02% | 10000 nM 0.05%

CC(C)=CCC/C(C)=C/CNCCNC1C2CC3CC(C2)CC1C3 (stereo not given)
inactive: 1 nM 0.6% | 8.33 nM 0.09% | 100 nM 1.62% | 833.33 nM 1.05% | 10000 nM 0.17%

COc1cc2c(c(OC)c1OC)-c1ccc(OC)c(=O)cc1[C@@H](NC(C)=O)CC2 [colchicine]
inactive: 1 nM 2.74% | 8.33 nM 2.19% | 100 nM 0.8% | 833.33 nM -0.41% | 10000 nM 1.35%

Fc1ccc(-n2cc(CCCCN3CCC4(CC3)OCc3ccccc34)c3ccccc32)cc1 [siramesine]
inactive: 1 nM 0.05% | 8.33 nM 1.88% | 100 nM 1.49% | 833.33 nM 4.24%
active: 10000 nM 28.7%

O=C1CC[C@@]2(O)[C@H]3Cc4ccc(O)c5c4[C@@]2(CCN3CC2CC2)[C@H]1O5
inactive: 1 nM 4.81% | 8.33 nM 3.83% | 100 nM 1.26% | 833.33 nM -1.24% | 10000 nM 0.01%

CCn1c(-c2nonc2N)nc2cncc(C(=O)N3CC[C@H](N)C3)c21
inactive: 1 nM 0.81% | 8.33 nM 3.31% | 100 nM 2.3% | 833.33 nM -3.28% | 10000 nM -2.39%

Clc1ccc2c(c1)CCc1cccnc1C2=C1CCNCC1 [desloratadine]
inactive: 1 nM 5.47% | 8.33 nM 2% | 100 nM 3.51% | 833.33 nM -0.44% | 10000 nM -5.42%

O=C1/C(=C/c2ccccc2)C[C@@]2(O)[C@H]3Cc4ccc(O)c5c4[C@@]2(CCN3CC2CC2)[C@H]1O5
inactive: 1 nM -2.61% | 8.33 nM 0.97% | 100 nM 1.2% | 833.33 nM 8.78% | 10000 nM -26.4%

O=C(CCCN1CCC2(CC1)C(=O)N(Cc1cccc(F)c1)CN2c1ccccc1)c1ccc(F)cc1 [3'-fluorobenzylspiperone]
inactive: 1 nM 1.1% | 8.33 nM 1.76% | 100 nM 1.3% | 833.33 nM 4.46%
active: 10000 nM 71.7%

C[C@]12CCC(=O)C=C1CC[C@@H]1[C@@H]2[C@@H](O)C[C@@]2(C)[C@H]1CC[C@]2(O)C(=O)COC(=O)CCC(=O)O [hydrocortisone-hemisuccinate]
inactive: 1 nM -3.36% | 8.33 nM -5.52% | 100 nM -5.26% | 833.33 nM -3.7% | 10000 nM -4.67%

Cc1ccc2c(c1)[C@]13CCCC[C@@H]1[C@H](C2)N(C)CC3 [dimemorfan]
inactive: 1 nM 0% | 8.33 nM 0.39% | 100 nM 0.04% | 833.33 nM 1.02% | 10000 nM 0.98%

O=S(=O)(O)c1cc(I)c(O)c2ncccc12 [chiniofon]
inactive: 1 nM -0.29% | 8.33 nM -0.47% | 100 nM -0.93% | 833.33 nM 3.44% | 10000 nM -0.39%

O=C(Nc1cnn2ccc(N3CCC[C@@H]3c3cc(F)ccc3F)nc12)N1CC[C@H](O)C1 [larotrectinib]
inactive: 1 nM 1.44% | 8.33 nM 4.14% | 100 nM 3.48% | 833.33 nM -0.49% | 10000 nM 2.41%

CCCNCC(O)COc1ccccc1C(=O)CCc1ccccc1 (stereo not given) [propafenone]
inactive: 1 nM -2.13% | 8.33 nM -0.69% | 100 nM 2.83% | 833.33 nM 3.83% | 10000 nM -0.5%

CCOC(=O)Nc1ccc2c(c1)N(C(=O)CCN(CC)CC)c1ccccc1S2 [ethacizin]
inactive: 1 nM -5.42% | 8.33 nM -5.11% | 100 nM -2.38% | 833.33 nM -1.38% | 10000 nM 2.9%

COc1ccc2nc3c(c(N)c2c1)CCCC3 [7-methoxytacrine]
inactive: 1 nM 0.9% | 8.33 nM 2.7% | 100 nM 0.06% | 833.33 nM 4.86% | 10000 nM 4.52%

CC(=O)N1CC[N+](C)(C)CC1 [4-acetyl-1,1-dimethylpiperazinium]
inactive: 1 nM 0.03% | 8.33 nM -1.23% | 100 nM 0.82% | 833.33 nM 1.13% | 10000 nM 0.5%

Cc1ccccc1C(OCCN(C)C)c1ccccc1 (stereo not given) [orphenadrine]
inactive: 1 nM 0.59% | 8.33 nM 0.5% | 100 nM -0.66% | 833.33 nM 1.65% | 10000 nM -0.73%

CCCCC(=O)O[C@]1(C(=O)CO)[C@@H](C)C[C@H]2[C@@H]3CCC4=CC(=O)C=C[C@]4(C)[C@@]3(F)[C@@H](O)C[C@@]21C
inactive: 1 nM -3% | 8.33 nM -2.7% | 100 nM -2.96% | 833.33 nM -2.78% | 10000 nM -4.48%

Cn1cncc1[C@@](N)(c1ccc(Cl)cc1)c1ccc2c(c1)c(-c1cccc(Cl)c1)cc(=O)n2C [tipifarnib]
inactive: 1 nM 0.24% | 8.33 nM 0.1% | 100 nM 1.79% | 833.33 nM 2.2% | 10000 nM -9.4%

CC(C)(C)NCc1cc(Nc2ccnc3cc(Cl)ccc23)c2c(c1O)CCCC2 [naphthoquine-phosphate]
inactive: 1 nM -1.58% | 8.33 nM -2.22% | 100 nM -0.22% | 833.33 nM -0.36% | 10000 nM -5.14%

CSC[C@H](N)C(=O)O [S-methylcysteine]
inactive: 1 nM 4.21% | 8.33 nM 3.63% | 100 nM 1.96% | 833.33 nM -0.82% | 10000 nM 0.31%

CCn1ccnc1CC1COc2ccccc2O1 (stereo not given) [imiloxan]
inactive: 1 nM 2% | 8.33 nM -0.87% | 100 nM -0.32% | 833.33 nM 4.69% | 10000 nM -0.13%

O=C(Nc1ccccc1Br)N[C@@H]1CCN(c2ccc(C(F)(F)F)cn2)C1
inactive: 1 nM 3.02% | 8.33 nM 3.06% | 100 nM 1.72% | 833.33 nM 3.42% | 10000 nM 1.82%

COc1nccc(-c2c(-c3ccc(F)cc3)ncn2[C@H]2CC[C@H](O)CC2)n1
inactive: 1 nM 5.42% | 8.33 nM 6.4% | 100 nM 3.88% | 833.33 nM 2.66% | 10000 nM 7.7%

CC(C)Oc1ccc(-c2nc(-c3cccc4c3CC[C@H]4NCCC(=O)O)no2)cc1C#N
inactive: 1 nM -2.71% | 8.33 nM -1.13% | 100 nM 0.51% | 833.33 nM 2.4% | 10000 nM -0.03%

COc1ccc(-c2ccc3cc(C(=O)O)ccc3c2)cc1C12CC3CC(CC(C3)C1)C2 [adapalene]
inactive: 1 nM -0.05% | 8.33 nM -0.29% | 100 nM 2.4% | 833.33 nM 2.31% | 10000 nM 3.12%

O=C(OCCO)c1ccccc1O [2-hydroxyethyl-salicylate]
inactive: 1 nM 0.19% | 8.33 nM 1.56% | 100 nM -0.09% | 833.33 nM 0.15% | 10000 nM -2.92%

COc1cc2c(Oc3ccc(NC(=O)C4(C(=O)Nc5ccc(F)cc5)CC4)cc3F)ccnc2cc1OCCCN1CCOCC1 [foretinib]
inactive: 1 nM -0.07% | 8.33 nM -1.17% | 100 nM 2.06% | 833.33 nM -5.86% | 10000 nM -22.4%

O=P1(NCCCl)OCCCN1CCCl (stereo not given) [ifosfamide]
inactive: 1 nM 0.24% | 8.33 nM -2.31% | 100 nM 0.48% | 833.33 nM 0.22% | 10000 nM -0.05%

CC(C)OC(=O)OCOP(=O)(CO[C@H](C)Cn1cnc2c(N)ncnc21)OCOC(=O)OC(C)C [tenofovir-disoproxil]
inactive: 1 nM 0.65% | 8.33 nM -1.58% | 100 nM 3.17% | 833.33 nM -4% | 10000 nM -9.11%

CC[C@@H]1/C=C(\C)C[C@H](C)C[C@H](OC)[C@H]2O[C@@](O)(C(=O)C(=O)N3CCCC[C@H]3C(=O)O[C@H](/C(C)=C/[C@@H]3CC[C@@H](O)[C@H](OC)C3)[C@H](C)[C@@H](O)CC1=O)[C@H](C)C[C@@H]2OC [ascomycin]
inactive: 1 nM 1.02% | 8.33 nM 2.65% | 100 nM 2.8% | 833.33 nM 2.76% | 10000 nM 1.33%

CC(C)(C)NCC(O)COc1cccc2c1CCC(=O)N2 (stereo not given) [carteolol]
inactive: 1 nM 2.16% | 8.33 nM 1.11% | 100 nM 0.54% | 833.33 nM 2.62% | 10000 nM -0.66%
